Rows were chosen to be rich in hits. Some 11% of all compounds tested hit in one or more screens of this group.
AMA1-RON2 inh: inhibitors of Plasmodium falciparum AMA1-RON2 interaction. AlphaScreen AMA1-biotinylated RON2 peptide binding. Potency, µM (titrated, usually from 58.2 µM), without a hit: top-dose activity change, negative = inhibition, actives largely listed as inhibitors. 0.2% of 360,000 active;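 further: 0% = vehicle wells and -100% = peptide control; nearly all actives have a fitted effect of over 45% in size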
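AMA1 (3D7) with his tag at 25 nM final met compounds first, then biotinylated RON2 peptide at 25 nM; detection used donor plus acceptor beads, 10 µg/mL apiece, read by AlphaScreen after 30 min at room temperature.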
HCV inhibitor: blocks hepatitis C virus; Potency, µM (titrated, usually from 41.8 µM), for the others: at the highest dose activity change, negative = inhibition, hits mostly inhibitors; 3.4% of 340,000 active; Huh7.5.1 HCVcc-Cre infection, luciferase reporter, 44 h
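Reporter virus HCVcc-Cre (~0.5 moi) infects cells exposed to compound; seeding density 1,000 cells/well with 4 h settling beforehand. Luminescence, 15 sec read, taken 44 h post-infection following a 15 min RT substrate incubation.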
Pf growth 96h: inhibits malaria parasite growth, 96 h; P. falciparum luciferase reporter growth, 96 h; Potency, µM (top dose mostly 28.7 µM), inactives show at the highest dose activity change, negative = inhibition, usual class: inhibitors; 6.9% of 320,000 active; AID 504834
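Compounds incubated with erythrocytes infected by luciferase-expressing P. falciparum (2% hematocrit, 0.05% parasitemia final) for 96 hours, 37 C in 5% CO2. Growth inhibition scored as decreased luciferase luminescence.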
Pf growth 48h: P. falciparum growth inhibition at 48 hours (one generation); P. falciparum luciferase growth in erythrocytes, 48 h; Potency, µM (series often up to 28.7 µM), inactives show top-dose activity change, negative = inhibition, usual class: inhibitors; 5.9% of 310,000 active; AID 504832
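In quantitative HTS format, infected erythrocytes bearing luciferase-reporter parasites were treated for a single generation at 37 C. Luminescence after adding detection reagent served as the growth measure.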
The depositor's hits bear a star; u = inconclusive; x = not tested or not shown; [ ] = another dose, or the depositor's remark. The call rests on the fitted dose curve; in most records, active means well fitted curve in the direction sought with a large enough effect; inconclusive means small, poorly fitted or top-dose-only effect, or another doubt; inactive means no such curve, though single readings can be large; an effect the other way counts as inactive or inconclusive. Unless noted, on the % scale 0 is the no-effect control and ±100 the full control effect; potency means the concentration at half of the fitted maximal effect.

SMILES | AMA1-RON2 inh | HCV inhibitor | Pf growth 96h | Pf growth 48h
Cc1ccccc1CSCCNC(=O)c1ccccc1 | 0% | 19% | 0% | 12µM*
CCCNC(=O)C1(C)CCCN(C(=O)c2cccc(C#N)c2)C1 (stereo unspecified) | -1% | x | x | x
C[C@H](CO)N1C[C@H](C)[C@@H](CN(C)C(=O)c2cc(-c3ccccc3)on2)OCc2cn(nn2)CCCC1=O | 0% | x | x | x
Cc1csc2cc(-c3cccc([N+](=O)[O-])c3)c(-c3cccc([N+](=O)[O-])c3)c[n+]12 | 19% | -1% | 0.47µM* | 1µM*
COc1ccc(-c2coc3c(CN4CCCCC4)c(O)c(CN4CCCCC4)c(O)c3c2=O)cc1 | x | -24% | 88% | 5.9µM*
O=S(CC(O)COCc1ccc(Cl)cc1)c1ccccn1 (stereo unspecified) | -7% | 6% | x | 7%
CC1CCCC(C)N1S(=O)(=O)c1ccc(NC(=O)CCn2cnc3ccccc3c2=O)cc1 (stereo unspecified) | -7% | 23% | x | 13µM*
Cc1ccc(NC(=O)COc2ccccc2C=O)cc1Cl | -3% | -17% | 18% | 187%
COC(=O)c1c(NC(=O)C(=O)N2CCOCC2)sc2c1CCCC2 | 0% | u | u | -11%
Oc1ccc(Br)cc1CN1CCCCCCC1 | -25% | 4% | x | 1.7µM*
COc1ccccc1N1CCN(C(=O)CSc2ccc3c(C)cc(C)nc3n2)CC1 | -7% | u | 48% | 10µM*
NC(=S)NN=C1c2ccccc2-c2ccccc21 | 41% | 6.3µM* | 28% | u
O=C(Nc1ccc(NC(=O)c2ccc(Cl)cc2Cl)cc1)c1cccs1 | 15% | -22% | u | 6%
COc1ccc(NC(=O)c2ccc3ccccc3n2)cc1S(=O)(=O)N1CCCCC1 | 0% | 5.6µM* | -23% | 45%
CCOc1ccc(CCNC(=O)COC(=O)/C=C/c2ccco2)cc1OCC | -11% | -2% | 7.4µM* | 8.3µM*
Cc1cccc(NC(=S)N2CCC(NC(=O)c3ccco3)CC2)c1 | 0% | -5% | 4% | 5%
Cc1ccc(C)c(N2CCN(C(=O)CCc3nc(-c4ccccc4Cl)no3)CC2)c1 | -12% | -12% | x | x
Cn1c(=O)c([N+](=O)[O-])c(Cl)c2ccccc21 | 5% | 7.9µM* | -3% | -7%
CCOC(=O)c1c(S(=O)(=O)Nc2ccc(F)cc2C)c(C)n(C)c1C | -13% | -18% | 15µM* | -3%
CC1SC(C)C(=O)N(CC(=O)Nc2ccc([N+](=O)[O-])cc2)C1=O (stereo unspecified) | -28% | 12% | u | -2%
CCc1ccccc1C1=CC(=O)C[C@H](c2ccc(OC)cc2)C1 | 11% | -20% | x | x
CCOc1ccc(-c2cccc(NC(=O)COc3ccc(Cl)cc3)c2)nn1 | 10% | u | u | -11%
O=C(NC1CC1)C1=NOC(CNc2ncc(C(F)(F)F)cc2Cl)C1 (stereo unspecified) | 9% | u | 12µM* | x
COC(=O)C1=C(c2ccc(OCc3ccccc3)cc2)C[C@@H]2CC[C@H]1N2C(=O)NCc1ccc(OC)cc1 | -19% | x | x | x
Cc1ccc(C)c(N2C(=O)c3ccc(C(=O)Nc4ccccn4)cc3C2=O)c1 | -6% | x | x | x
SMILES | AMA1-RON2 inh | HCV inhibitor | Pf growth 96h | Pf growth 48h
O=C(NCCc1ccc(Cl)cc1)C1CCC(=O)N1Cc1ccccc1Cl (stereo unspecified) | 8% | 14% | 60% | 2%
CCN(CC)CCCN(C(=O)Cn1nnc(-c2ccc(OC)c(OC)c2)n1)C(C(=O)NC(C)(C)C)c1ccc(F)cc1 (stereo unspecified) | 2% | -21% | u | u
C/C(=N/NC(N)=S)c1cc2ccc(O)cc2oc1=O | 83% | -6% | 0.83µM* | u
CCCc1nn(C)c2c(=O)[nH]c(-c3cc(S(=O)(=O)Nc4ccc(NC(C)=O)cc4)ccc3OCC)nc12 | 14% | u | 12µM* | 9.3µM*
Cc1ccnc(NC(=O)c2cccc(NC(=O)c3ccccc3C)c2)c1 | 8% | -23% | 8% | 18%
O=C(CSc1ccc2nnc(-c3cccc(F)c3)n2n1)NCc1ccco1 | -10% | u | 6.6µM* | u
CCOC(=O)[C@H]1[C@H]2COc3ccccc3[C@@H]2N2C(=O)c3cc(OC)ccc3NC(=O)[C@@]12C | -3% | -3% | u | 5.2µM*
O=C(Oc1cc2oc(=O)c3c(c2cc1Cl)CCCC3)c1cccs1 | -15% | -3% | u | 20%
O=[N+]([O-])c1cccc2c([N+](=O)[O-])cccc12 | 11% | 16% | 5.9µM* | 12%
C=CCOC(=O)c1[nH]c2c(c1C)C(=O)CC(c1ccco1)C2 (stereo unspecified) | -13% | -25% | -86% | 5.2µM*
O=C(NCc1nc2ccccc2[nH]1)C1=C[C@H](c2coc3ccccc3c2=O)C[C@H](OCc2ccc(CO)cc2)O1 | 36% | u | u | u
CC(c1ccccc1)C(CC(=O)O)C(=O)Nc1ccc(Cl)c(Cl)c1 (stereo unspecified) | 5% | 5% | u | -15%
O=C(Cc1ccc(S(=O)(=O)N2CCOCC2)s1)Nc1cc(C(F)(F)F)cc(C(F)(F)F)c1 | 9% | 11µM* | u | u
CCOC(=O)c1sc2nc3c(SCCC(=O)O)cc(C(=O)c4cc(OC)ccc4O)cn3c(=O)c2c1C | 8% | -7% | u | -9%[5.75 µM]
CC1NC(=O)c2cc3ccccc3cc2-n2c1nc1ccccc1c2=O (stereo unspecified) | -6% | x | x | x
Oc1ccccc1-c1ccccc1 | x | x | -5% | -8%
O=C(O)CCC1(CCC(=O)O)c2ccccc2-c2ccccc21 | 14% | 18% | 6.6µM* | -6%
COc1cc(CN2C[C@@H](CO)O[C@@H](n3cnc4c(N(C)C)ncnc43)C2)cc(OC)c1OC | -10% | x | x | x
COCCNC(=S)N1CCc2cc(OC)c(OC)cc2C1COc1ccc(F)cc1 (stereo unspecified) | -10% | -14% | 35% | u
O=C(NCCCc1ccccc1)c1cccc(NC(=O)C2CCCCC2)c1 | 16% | 4.5µM* | x | x
CCc1ccc(Nc2nnc(SCC(=O)N(C)C3CCS(=O)(=O)C3)s2)cc1 (stereo unspecified) | 19% | -2% | u | 9.3µM*
COc1ccc(NS(=O)(=O)c2cccc(NC(=O)c3ccc(S(=O)(=O)N4CCCCCC4)cc3)c2)cc1 | -1% | u | 13µM* | u
O=C(Nc1cccc([N+](=O)[O-])c1)c1ccc([N+](=O)[O-])o1 | -5% | x | x | x
COc1cccc(CN2CCN(C3CCN(c4cccc(C)c4C)CC3)CC2CCO)c1 (stereo unspecified) | -7% | 11µM* | 19% | u
COCC(=O)N1C[C@H](C)[C@H](OC)CN(C)C(=O)c2cc(NC(=O)Nc3cccc(F)c3)ccc2OC[C@@H]1C | -3% | x | x | x
O=C(Nc1ccc(N2CCN(C(=O)c3ccc(Cl)cc3)CC2)cc1)c1ccc2c(c1)OCCO2 | -17% | 7.1µM* | u | x
